PubChem BioAssay (Tox21)
Inconclusive results are not listed. A call without a number means that no potency is given here. Active and inactive are the calls of the source. Unless noted, calls follow the shape of the dose curve; as a rule, active = well fitted curve in the direction sought with a large enough effect in the repeat runs; inconclusive = weak or mixed curves; inactive = no such curve, though single readings can be large; an effect the other way counts as inactive or inconclusive.

Columns and labels:
[1] = qHTS assay to identify small molecule antagonists of the estrogen receptor alpha (ER-alpha) signaling pathway using the BG1 cell line in the presence of 0.1 nM 17-beta-estradiol - cell viability counter screen (AID 1259241); also: nearly all actives have a fitted effect of over 40% in size
Method in brief: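 Cytotoxicity counter-screen: live-cell protease activity measured by fluorescence (30 min reagent step) in the same wells. Cells were VM7Luc4E2 with endogenous ER-alpha and ERE-driven luciferase, treated 22 hr at 37C alongside 0.1 nM 17beta-estradiol final.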

[2] = qHTS assay to identify small molecule antagonists of the androgen receptor (AR) signaling pathway using the MDA cell line in the presence of 0.5 nM R1881 - cell viability counter screen (AID 1259242); also: nearly all actives have a fitted effect of over 45% in size
Method in brief: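 Cells seeded at 3,000/well and allowed 5 hr at 37C, 0% CO2 before compound transfer and R1881 (0.5 nM final) addition; 16 hr later, live-cell protease fluorescence indicated cytotoxicity.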

[3] = qHTS assay to identify small molecule HDAC inhibitors - cell viability counter screen (AID 1259365); also: series mostly up to about 92 µM; nearly all actives have a fitted effect of over 50% in size
Method in brief: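 CellTiter-Glo luminescence (30 min, room temperature) reported viability after a 2 h compound exposure at 37 C. Cells: wild-type HCT-116, 1,500 per well, seeded the night before.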

[4] = qHTS assay to identify small molecule agonists of the sonic hedgehog signaling (Shh) pathway - cell viability counter screen (AID 1259366); also: nearly all actives have a fitted effect of over 50% in size
Method in brief: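 Cytotoxicity counter screen: CellTiter-Fluor reagent added after 23 h compound exposure, then 1 h at 37C and fluorescence read. Cells were 3T3 Gli1-Luc, seeded 2,000 per well and dosed 4 h post-plating.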

[5] = qHTS assay to identify small molecule antagonists of the sonic hedgehog signaling (Shh) pathway - cell viability counter screen (AID 1259367); also: nearly all actives have a fitted effect of over 55% in size; also: potency is read from the fitted curve at half-maximal effect
Method in brief: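 CellTiter-Fluor signal in conditioned medium-stimulated 3T3 Gli1-Luc cells, 23 hr compound exposure, 37C.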

[6] = biological target: Androgen receptor (Homo sapiens) (UniProt P10275); assay: qHTS assay to identify small molecule antagonists of the androgen receptor (AR) signaling pathway using the MDA cell line in the presence of 0.5 nM R1881 (AID 1259243); also: potency is read from the fitted curve at half-maximal effect; nearly all actives have a fitted effect of over 50% in size
Method in brief: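 Luminescence from an AR/GR-responsive MMTV-luciferase construct in MDA-kb2 breast carcinoma cells, read 30 min after ONE-Glo, following 16 hr co-treatment with compounds and 0.5 nM R1881.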

[7] = biological target: Estrogen receptor (Homo sapiens) (UniProt P03372); assay: qHTS assay to identify small molecule antagonists of the estrogen receptor alpha (ER-alpha) signaling pathway using the BG1 cell line in the presence of 0.1 nM 17-beta-estradiol (AID 1259244); also: nearly all actives have a fitted effect of over 50% in size; also: potency is read from the fitted curve at half-maximal effect
Method in brief: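 Luciferase signal from VM7Luc4E2 ERE-reporter cells, co-dosed with test compound and 0.1 nM final 17beta-estradiol for 22 h, read with ONE-Glo.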

[8] = qHTS assay to identify small molecule phospholipidosis (PLD) inducers (AID 1259344; active = well fitted curve in the direction sought with a large enough effect; an effect the other way counts as inactive or inconclusive)
Method in brief: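 Accumulated phospholipid, stained red by LipidTOX during 24 h compound treatment of HepG2 cells at 37 C, is quantified from images as pit number and intensity, normalised per cell using Hoechst-stained nuclei.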

[9] = qHTS assay to identify small molecule HDAC inhibitors (AID 1259364); also: potency is read from the fitted curve at half-maximal effect;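 also: wild-type HCT-116 cells with endogenous class I/II HDAC activity; nearly all actives have a fitted effect of over 45% in size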
Method in brief: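 HCT-116 wt cells, 1,500/well, overnight attach. Compounds (DMSO) 2 h, 37 °C. HDAC-Glo I/II, 30 min RT. Luminescence.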

[10] = qHTS assay to identify small molecule agonists of the sonic hedgehog signaling (Shh) pathway (AID 1259368; calls by dose curve;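 also: NIH/3T3-derived 3T3Gli1-Luc cells carrying a stable Gli1-driven firefly luciferase reporter; series mostly up to about 92 µM; nearly all actives have a fitted effect of over 15% in size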)
Method in brief: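 Following a 24 hr incubation with DMSO-dissolved compounds at 37 C, 5% CO2, Gli1-Luc NIH/3T3-derived cells received luciferase reagent for 30 min at room temperature prior to luminescence measurement.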

Estrogen receptor (Homo sapiens), sequence (P03372 whole entry, looked up): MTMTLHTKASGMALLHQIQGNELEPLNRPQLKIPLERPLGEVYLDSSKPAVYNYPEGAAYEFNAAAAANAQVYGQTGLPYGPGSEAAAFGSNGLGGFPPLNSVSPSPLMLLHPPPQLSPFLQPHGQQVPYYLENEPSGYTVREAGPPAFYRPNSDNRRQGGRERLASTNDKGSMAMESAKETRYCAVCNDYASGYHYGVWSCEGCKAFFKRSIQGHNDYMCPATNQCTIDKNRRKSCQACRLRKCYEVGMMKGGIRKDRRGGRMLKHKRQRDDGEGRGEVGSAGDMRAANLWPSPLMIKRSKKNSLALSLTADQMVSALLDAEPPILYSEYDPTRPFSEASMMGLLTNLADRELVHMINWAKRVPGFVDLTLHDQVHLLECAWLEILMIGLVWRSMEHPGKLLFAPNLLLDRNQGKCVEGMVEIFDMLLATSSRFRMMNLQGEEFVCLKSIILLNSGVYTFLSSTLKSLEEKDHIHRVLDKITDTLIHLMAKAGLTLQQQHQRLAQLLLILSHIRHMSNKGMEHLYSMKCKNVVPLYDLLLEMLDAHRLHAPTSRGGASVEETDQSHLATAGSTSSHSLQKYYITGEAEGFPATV
Androgen receptor (Homo sapiens), sequence (P10275 whole entry, looked up): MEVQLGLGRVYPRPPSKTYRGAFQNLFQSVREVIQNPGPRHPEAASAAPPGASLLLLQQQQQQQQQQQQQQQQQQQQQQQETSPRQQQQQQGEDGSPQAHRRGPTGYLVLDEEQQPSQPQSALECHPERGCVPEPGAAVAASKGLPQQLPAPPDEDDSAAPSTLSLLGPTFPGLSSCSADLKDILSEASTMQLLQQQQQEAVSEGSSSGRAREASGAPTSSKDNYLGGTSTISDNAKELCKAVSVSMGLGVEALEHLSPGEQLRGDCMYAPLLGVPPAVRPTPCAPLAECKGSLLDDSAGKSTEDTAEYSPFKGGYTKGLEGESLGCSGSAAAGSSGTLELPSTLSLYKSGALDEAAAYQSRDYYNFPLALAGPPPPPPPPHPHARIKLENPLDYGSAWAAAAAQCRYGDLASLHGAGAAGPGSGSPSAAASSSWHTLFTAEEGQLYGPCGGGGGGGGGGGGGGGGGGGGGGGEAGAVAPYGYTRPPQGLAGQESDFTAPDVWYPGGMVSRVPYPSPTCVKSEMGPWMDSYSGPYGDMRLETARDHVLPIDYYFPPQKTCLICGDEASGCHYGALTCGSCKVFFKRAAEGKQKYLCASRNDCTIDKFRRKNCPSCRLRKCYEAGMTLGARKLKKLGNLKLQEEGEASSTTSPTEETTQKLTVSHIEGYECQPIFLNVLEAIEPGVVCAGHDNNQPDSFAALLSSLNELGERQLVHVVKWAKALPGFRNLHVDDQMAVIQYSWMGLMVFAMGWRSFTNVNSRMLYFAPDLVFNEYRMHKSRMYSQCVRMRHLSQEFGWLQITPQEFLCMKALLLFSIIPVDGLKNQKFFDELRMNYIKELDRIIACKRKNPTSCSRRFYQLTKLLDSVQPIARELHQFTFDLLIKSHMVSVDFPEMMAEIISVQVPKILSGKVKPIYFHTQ

Row | SMILES | Potency [1] | Potency [2] | Potency [3] | Potency [4] | Potency [5] | Potency [6] | Potency [7] | Potency [8] | Potency [9] | Potency [10]
1 | CCCCCCCCOc1ccc(C(=O)O)cc1 | inactive | inactive | inactive | inactive | inactive | – | – | – | – | –
2 | Oc1ccc(Cl)c2cccnc12 | inactive | – | inactive | – | 3.35 µM (active) | 10.6 µM (active) | 21.1 µM (active) | inactive | inactive | inactive
3 | O=C1c2ccccc2C(=O)C1c1nc2ccccc2c(Br)c1O | inactive | – | inactive | inactive | inactive | – | inactive | – | 27.3 µM (active) | inactive
4 | O=C1c2ccccc2C(=O)C1(O)O | inactive | inactive | – | – | 54.8 µM (active) | – | – | – | inactive | –
5 | CC(CC1c2ccccc2CCc2ccccc21)CN(C)C (stereo not drawn) | – | – | inactive | inactive | inactive | – | – | – | inactive | inactive
6 | CN1C[C@H](C(=O)N[C@]2(C)O[C@@]3(O)[C@@H]4CCCN4C(=O)[C@H](Cc4ccccc4)N3C2=O)C[C@@H]2c3cccc4[nH]cc(c34)C[C@H]21 | – | inactive | inactive | – | inactive | – | – | – | inactive | inactive
7 | COC(=O)c1nc(Cl)c(Cl)nc1N | inactive | – | inactive | – | 5.31 µM (active) | – | – | – | – | inactive
8 | c1ccc2c(c1)CCc1ccccc1N2 | inactive | inactive | inactive | inactive | inactive | – | – | – | – | –
